Measurements: PubChem BioAssay AID1510 (The Scripps Research Institute Molecular Screening Center, 2009)
In all, about 220,000 compounds went through this assay and about 570 (0.26%) were called active. The sample holds actives, similar compounds and a random draw of the others, so the mix is not that of the screen. Values without a mark were called inactive. No stated cut-off is given here; in the data, active means inhibition above about 29%; inactive means the rest.

Target: Sphingosine 1-phosphate receptor 4 (Homo sapiens) (UniProt O95977)
Test: blockers of human S1P4 receptor – cell-based, primary screen (AID 1510);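 further: 0% = wells stimulated with agonist and 100% = vehicle wells without agonist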
Details: S1P4-expressing cells, antagonist mode, reporter read-out; at 4.98 µM; hits give high values

Chain of Sphingosine 1-phosphate receptor 4 (Homo sapiens) (O95977 whole entry, looked up): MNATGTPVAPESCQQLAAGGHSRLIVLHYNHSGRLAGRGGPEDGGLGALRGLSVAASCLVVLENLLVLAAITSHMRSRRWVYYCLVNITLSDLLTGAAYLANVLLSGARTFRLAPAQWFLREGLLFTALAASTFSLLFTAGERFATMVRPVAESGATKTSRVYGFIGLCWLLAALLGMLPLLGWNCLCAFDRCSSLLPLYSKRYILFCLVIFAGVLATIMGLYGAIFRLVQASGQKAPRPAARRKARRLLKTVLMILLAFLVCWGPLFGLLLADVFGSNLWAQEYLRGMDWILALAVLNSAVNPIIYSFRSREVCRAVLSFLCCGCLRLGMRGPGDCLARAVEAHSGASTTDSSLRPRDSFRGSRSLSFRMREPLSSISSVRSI

First: O=S1(=O)CCC(NC(=S)SCc2ccccc2Br)C1 (stereo not given)
Second: CN(C(=O)CSc1nnc(Nc2ccccc2)s1)C1CCS(=O)(=O)C1 (stereo not given)
The inhibition of the first is higher: -3.75% for the first, -10.1% for the second.

Compared with `CC(C)Sc1nnc([C@H](Cc2ccccc2)NC(=O)OC(C)(C)C)o1`, `C[C@H](NC(=O)OC(C)(C)C)c1nnc(SCC(N)=O)o1` is lower in inhibition: -0.59% for the first, -7.8% for the second.

First: CC(C(=O)NC1CCCC1)N(c1ccc(Oc2ccccc2)cc1)S(C)(=O)=O (stereo not given)
Second: CCc1nnc(NC(=O)CCN(c2ccc(C)cc2)S(=O)(=O)c2ccccc2)s1
The inhibition of the first is lower: -5.41% for the first, -0.25% for the second.

Compared with `CC(=O)N1CCN(S(=O)(=O)c2c(F)cc(F)c(Cl)c2F)CC1`, `O=C(Nc1ccc(F)cc1F)N1CCCN(CCOc2ccccc2)CC1` is lower in inhibition: 6.68% for the first, 6.19% for the second.

First: COCCCN(C(=S)Nc1c(C)cc(C)cc1C)C(C)c1ccncc1 (stereo not given)
Second: COc1ccc(N2CCC(CNC(=S)Nc3c(C)cccc3C)C2)cc1 (stereo not given)
The inhibition of the first is lower: -9.1% for the first, 4.09% for the second.

First: CCOC(=O)Cc1csc(NC(=O)CSc2ccc(Br)cc2)n1
Second: N#Cc1c(-c2cccs2)nc(SCC(=O)c2ccc(Br)cc2)[nH]c1=O
The inhibition of the first is lower: -7.78% for the first, 15.8% for the second.

Going from `Cc1cc(-c2cccs2)nc(-n2cccc2)n1` to `Cc1nc2ccccc2n1CC(=O)N/N=C/c1cccs1`, the inhibition falls from -8.93% to -34.3%.

Going from `O=C(NNC(=S)NC(=O)c1cn(-c2ccccc2)nc1-c1ccccc1)c1ccncc1` to `COCCCNC(=S)NNC(=O)C(O)(c1ccccc1)c1ccccc1`, the inhibition falls from 13.1% to -8.87%.

First: O=C(NCCOc1ccccc1Cl)C(=O)Nc1ccccc1
Second: O=C(Nc1ccccc1)OCc1cc(-c2ccc(Cl)cc2)on1
The inhibition of the first is higher: -2.25% for the first, -6.25% for the second.

First: S=C(NCC1CCCO1)N1CCN(c2ccc(Cl)c(Cl)c2)CC1 (stereo not given)
Second: CN(C)c1ccc(C(=S)N2CCN(C(=S)Nc3ccc(Cl)cc3)CC2)cc1
The inhibition of the first is higher: 4.85% for the first, -3.9% for the second.

Compared with `CCC(C)(C)NC(=O)C(c1ccc(O)cc1)N(C(=O)Cn1nnc2ccccc21)c1ccc(NC(C)=O)cc1` (stereo not given), `CC(=O)Nc1ccc(S(=O)(=O)Nc2nccc(/C=C/c3ccccc3F)n2)cc1` is lower in inhibition: -9.34% for the first, -21.4% for the second.

Compared with `COc1cccc(NC(=O)c2nn(-c3ccc(OC)cc3OC)c(=O)c3ccccc23)c1`, `CCOc1ccc(C(CCc2ccccc2)NC(=O)c2ccc(OC)c(OC)c2)cc1OCC` (stereo not given) is higher in inhibition: -8.83% for the first, 0.03% for the second.

Compared with `O=C(/C=C/c1ccc(Cl)c([N+](=O)[O-])c1)c1cccnc1`, `O=C(Nc1nc2ccc([N+](=O)[O-])cc2s1)c1ccncc1` is lower in inhibition: 2.24% for the first, -29% for the second.

First: O=C(/C=C/c1ccc(Cl)cc1Cl)NCc1ccco1
Second: COc1ccc(Nc2cc(Cl)ccc2C(=O)O)cn1
The inhibition of the first is higher: 3.88% for the first, 0.55% for the second.

Going from `Cc1cc(=O)n2[nH]c(-c3sccc3-n3c(C)ccc3C)cc2n1` to `CCc1c(C)nc2cc(C)[nH]n2c1=O`, the inhibition rises from -27% to 5.94%.

Going from `CN1C(=O)C(CC(=O)Nc2ccccc2)S/C1=N/c1nccs1` (stereo not given) to `Cc1ccc(NC(=O)CC2C(=O)N(Cc3ccccc3)C(=S)N2NC(=O)c2cccc(F)c2)c(C)c1` (stereo not given), the inhibition rises from -20.3% to 6.19%.

First: Cc1coc2c(O)cc3c(c12)OC1(N2CCCCC2)C(=O)NCCCC31 (stereo not given)
Second: O=C(NCCCc1ccccc1)C1CCC(CNc2c(N3CCCCC3)c(=O)c2=O)CC1 (stereo not given)
The inhibition of the first is higher: 9.33% for the first, 0.07% for the second.

First: COCc1cc(=O)oc2cc(NS(=O)(=O)c3ccc(C)cc3)ccc12
Second: Cc1ccc(S(=O)(=O)Nc2nc3ccccc3s2)cc1[N+](=O)[O-]
The inhibition of the first is higher: 13.1% for the first, -9.6% for the second.

First: CC(C)(C)c1ccc(/C=C2\Oc3c(ccc(O)c3CN3CCN(CCO)CC3)C2=O)cc1
Second: O=C(NCc1ccc2c(c1)OCO2)c1ccc2c(c1)C(=O)N(CC1CCCO1)C2=O (stereo not given)
The inhibition of the first is higher: 12.8% for the first, 4.48% for the second.

First: Cc1ccc2c(c1)C1CN(C)CCC1N2C(=S)Nc1ccc(Cl)cc1Cl (stereo not given)
Second: FC(F)(F)c1cccc(-c2nc(COc3ccc(Cl)cc3Cl)no2)c1
The inhibition of the first is lower: -21% for the first, -7.31% for the second.

Going from `O=S(=O)(NCCc1ccc(F)cc1)c1cccc2cccnc12` to `CCCCCC(O)c1cccc(OCc2ccc3ccccc3n2)c1` (stereo not given), the inhibition rises from -18.1% to -14.6%.

Going from `CC(=O)Oc1c(C(=O)c2nnc(C)o2)c(=O)n(Cc2ccccc2)c2ccccc12` to `CC(=O)c1c(-c2ccccc2)c2ccccc2[nH]c1=O`, the inhibition falls from -3.21% to -27.5%.

Going from `O=C(O)CCC(=O)Nc1nc2ccc([N+](=O)[O-])cc2s1` to `CC(C)c1ccc(NC(=O)CCN2C(=O)c3ccc([N+](=O)[O-])cc3C2=O)cc1`, the inhibition falls from -2.95% to -5.92%.

Compared with `Cc1cc(C)cc(OCC(=O)O/N=C(\N)Cc2ccc([N+](=O)[O-])cc2)c1`, `Cc1ccc(C(=O)Nc2sc(Cc3ccc4c(c3)OCO4)c(C)c2C(N)=O)cc1` is lower in inhibition: -5.5% for the first, -11.1% for the second.

Going from `FC(F)Oc1ccccc1NC(=S)Nc1cccc(Cl)c1Cl` to `COc1ccc(NC(=S)Nc2ccccc2Cl)cn1`, the inhibition falls from 5.26% to -10.6%.

First: COC(=O)CC1=NN(c2nc(C)cc(C)n2)C(=O)C1
Second: Cc1csc(CN(C)C(=O)CC2C(=O)NCCN2CC(C)(C)C)n1 (stereo not given)
The inhibition of the first is lower: -14.2% for the first, 2.01% for the second.

Compared with `CC(=O)c1cc(C#N)c(N2CC(C)OC(C)C2)nc1C` (stereo not given), `CCOc1ccc2nc(C(=O)N3CCCC(C)C3)sc2c1` (stereo not given) is higher in inhibition: -33.6% for the first, 14.6% for the second.

Going from `O=C(O)/C=C/c1ccc2c(c1)OCCO2` to `O=C(O)CSc1nccn1-c1cccc(Cl)c1`, the inhibition falls from -7.83% to -14.5%.

First: O=C(Nc1ccccc1Cl)c1ccc2nsnc2c1
Second: COc1ccc(/C=N/NC(=O)Nc2ccc3nsnc3c2)c(OC)c1
The inhibition of the first is lower: -7.15% for the first, 9.36% for the second.

Compared with `O=C(CN1CCCCC1)Nc1ccccc1Cl`, `COC(=O)c1ccccc1NC(=O)C1CCN(S(=O)(=O)c2cc(OC)ccc2OC)CC1` is lower in inhibition: -3.07% for the first, -24.9% for the second.

First: O=C1N(c2ccccc2)C(=Nc2ccccc2)SC12CC2
Second: Oc1ccc(-c2nncn2-c2ccccc2)cc1
The inhibition of the first is higher: 1.83% for the first, -11.3% for the second.

First: CCN(CC)S(=O)(=O)c1ccc(C)c(NC(=O)COc2ccc(Br)cc2Cl)c1
Second: Cc1ccc(OCCOCCOc2ccc(Br)cc2/C=N\NC(=O)c2ccncc2)cc1
The inhibition of the first is higher: -3.44% for the first, -17.4% for the second.

First: O=C(Cc1cccs1)N(CC1CCCO1)C1(C(=O)NC2CCCCC2)CCCCC1 (stereo not given)
Second: O=c1c2cc3c(=O)n(CC4CCCO4)c(=O)c3cc2c(=O)n1CC1CCCO1 (stereo not given)
The inhibition of the first is lower: -13.5% for the first, 1.15% for the second.

Compared with `O=C(Nc1nnc(C2COc3ccccc3O2)o1)c1ccc(F)cc1` (stereo not given), `CC(C)N(C)C(=O)CCc1nnc(CCc2c[nH]c3ccccc23)o1` is higher in inhibition: -4.96% for the first, -1.14% for the second.

Going from `CC(C)c1cc(NCc2ccccn2)n2c(nc3ccccc32)c1C#N` to `O=C1c2cccc3cc(Br)cc(c23)C(=O)N1Nc1ccccc1`, the inhibition falls from 12.6% to -15.2%.

First: Cn1nnnc1NCc1ccc(Cl)c(Cl)c1
Second: CN(C)CCNC(CC(=O)Nc1ccc(Cl)c(Cl)c1)C(=O)O (stereo not given)
The inhibition of the first is higher: 4.37% for the first, 0.14% for the second.

Going from `C/C(=N\Nc1ccc([N+](=O)[O-])cc1)c1ccc(-n2nncc2C(C)(C)C)cc1` to `O=C(CC(=O)Nc1ccc(Cl)c(Cl)c1)N/N=C/c1ccc(O)cc1`, the inhibition falls from -11.5% to -17.9%.

First: CC(=O)c1cccc(NC(=O)[C@@H](NC(N)=O)C(C)C)c1
Second: CCNC(=O)COC(=O)CCNC(=O)c1cccc(C)c1
The inhibition of the first is higher: -13.9% for the first, -16.4% for the second.

First: Cc1ccc(NC(=O)OCc2cncs2)cc1
Second: Cc1cccc(NC(=S)NC(=O)c2ccc(Br)o2)c1
The inhibition of the first is higher: 6.88% for the first, -1.45% for the second.

Going from `COc1ccc(NC(=S)NCCNC(C)=O)cc1` to `O=C(CCN1C(=O)C2C3C=CC(C3)C2C1=O)Oc1ccc2ccccc2c1` (stereo not given), the inhibition falls from 4.01% to 0.5%.

First: CCn1cc(-c2cc(C(=O)O)on2)c(C)n1
Second: Cc1onc(NC(=O)c2ccc([N+](=O)[O-])o2)c1Br
The inhibition of the first is lower: -15.2% for the first, 28.1% for the second.

First: CCN(CCNC(=O)C1=C(C)C(=O)OC12CCC(C)CC2)c1ccccc1 (stereo not given)
Second: CN(C)C(=O)CSc1n[nH]c(-c2ccco2)n1
The inhibition of the first is higher: 7.01% for the first, -22.7% for the second.

In the case of `C[C@@H](NC(=O)OC(C)(C)C)c1nnc(S(=O)(=O)Cc2ccccc2)o1`, the inhibition is reported as 64% (active).
`O=C(/C=C/c1ccc(Cl)cc1Cl)c1cccnc1` was tested, and the inhibition was 47.2% (active).
In the case of `CCc1c(C)nc2cc(-c3cccs3)[nH]n2c1=O`, the inhibition is reported as 48.1% (active).
`O=C(NC(Nc1nc2ccc([N+](=O)[O-])cc2s1)(C(F)(F)F)C(F)(F)F)c1ccccc1` was tested, and the inhibition was 41.2% (active).
With `O=C(Nc1ccccc1Cl)/C(Cl)=C(\Cl)S(=O)c1ccccc1` (stereo not given) the inhibition was 98.4% (active).
`COc1ccc(CS(=O)/C(Cl)=C(/Cl)C(=O)Nc2ccc(OC)nc2)cc1` (stereo not given) was tested, and the inhibition was 95.9% (active).
With `COc1ccc(NC(=O)/C(Cl)=C(/Cl)S(=O)Cc2ccc(C)cc2)cn1` (stereo not given) the inhibition was 59.5% (active).
`O=C(CC(O)(C(F)(F)F)C(F)(F)F)Nc1ccc(Cl)c(Cl)c1` was tested, and the inhibition was 33.2% (active).
For `O=C1C=C(c2ccc(Cl)cc2)C(=O)N1Nc1ccccc1`, the inhibition was 34.7% (active).
In the case of `O=C1c2cccc3c([N+](=O)[O-])ccc(c23)C(=O)N1CC1CCCO1` (stereo not given), the inhibition is reported as 77.4% (active).
For `Cc1cccc(NC(=O)c2ccc([N+](=O)[O-])o2)c1`, the inhibition was 47.9% (active).
